# From PubChem BioAssay AID589 (National Center for Advancing Translational Sciences (NCATS), 2007)
# Hit rate of the full screen: of about 59,000 compounds, about 6,200 (11%) were called active. Inconclusive results (about 9%) are left out. The sample holds actives, similar compounds and a random draw of the others, so the mix is not that of the screen. Rule as the data show it: active = max dye-equivalent concentration above about 10 nM; inconclusive = mostly about 1.1 nM to 9.6 nM; inactive = weaker than that.
# Assay: qHTS Assay for Spectroscopic Profiling in 4-MU Spectral Region
# Conditions: compound autofluorescence, 340/450 nm, 4-MU equivalents; stronger effect = higher value
# In short: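 Compounds in 100 mM Tris, pH 8.0, sat 15 min at room temperature before fluorescence was read at 340 nm excitation/450 nm emission; a per-plate six-point 4-MU standard curve converted signals to dye-equivalent concentration at each compound concentration.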
row,Compound,max dye-equivalent concentration
1,Cc1nc2c(c(=O)n1Cc1ccco1)c1nc3ccccc3nc1n2Cc1ccccc1,93 nM (active)
2,Cc1cc(C(F)(F)F)c(C#N)c(SCC(=O)NC2CC2)n1,inactive
3,Cc1cc(C)c2c(c1)cc(C)c1nnc(SCC(=O)Nc3cc(C)on3)n12,inactive
4,O=C(Cn1cc(C(=O)c2cccs2)c2ccccc21)NCc1cccs1,29 nM (active)
5,COC(=O)c1cc(NC(=O)CN2CCC(C(N)=O)(N3CCCCC3)CC2)cc(C(=O)OC)c1,inactive
6,Cn1c(=O)n(CCc2ccccc2)c(=O)c2c1nc1n2CCCN1c1ccccc1,inactive
7,COC(=O)c1ccc(NC(=O)C(C)N2C(=O)c3ccccc3C2=O)cc1 (stereo not drawn),inactive
8,Cc1ccccc1N1C(=O)C2ON(c3ccccc3)C(c3ccncc3)C2C1=O (stereo not drawn),inactive
9,Cc1ccc(NC(=O)c2nc[nH]c2C(=O)N2CCCCC2)c(C(=O)c2ccccc2)c1,inactive
10,COc1c(C(=O)N2CCCC2)ccc2ccccc12,inactive
11,COc1ccc(-c2nc(SCC(=O)N3CCOCC3)n[nH]2)cc1,inactive
12,O=C(Nc1cccc2cccnc12)c1cccc(N2C(=O)CCC2=O)c1,inactive
13,O=C(O)CSCNC(=O)CC12CC3CC(CC(C3)C1)C2,inactive
14,COCCOC(=O)C1=C(C)Nc2nc(C)nn2C1c1ccccc1 (stereo not drawn),inactive
15,CCOc1ccc2nc(NCCNS(=O)(=O)c3ccccc3)c(C#N)cc2c1,110 nM (active)
16,CCOc1nc(-c2ccc(OC)cc2)ccc1-c1noc(-c2cc(OC)c(OC)c(OC)c2)n1,57 nM (active)
17,Cc1ccc2c(c1)C(O)(CC(=O)c1cccnc1)C(=O)N2 (stereo not drawn),inactive
18,O=C(OCc1cc2ccccc2[nH]c1=O)c1cccnc1,inactive
19,Cc1cc(NC(=O)CCC(=O)N(c2ccccc2)C(C(=O)NC2CCCC2)c2ccncc2)no1 (stereo not drawn),inactive
20,CC(C)CNS(=O)(=O)c1ccc(OCC(=O)Nc2ccc3c(c2)OCO3)c(Cl)c1,inactive
21,O=C(NC1CC2CCCC(C1)N2C(=O)N1CCCCC1)C1CCCCC1 (stereo not drawn),inactive
22,Cc1ccc(C(=O)NCC2CCCO2)o1 (stereo not drawn),inactive

row,Compound,max dye-equivalent concentration
1,CCC(=O)Nc1ccc2c(c1)nc(CCN1CCN(C)CC1)n2C,inactive
2,Cc1cc(C)nc(N(C#N)CC(=O)Nc2ccccc2)n1,inactive
3,Nc1nc(SCCOc2ccccc2)n[nH]1,inactive
4,Cc1ccc(C(C(=O)NCc2ccco2)N(CC2CCCO2)C(=O)Cn2nnc3ccccc32)cc1 (stereo not drawn),inactive
5,CC1CC(c2ccccc2)n2nc(NC(=O)c3cccs3)nc2N1 (stereo not drawn),inactive
6,Cc1cc(C)c(C#N)c(SCc2ccc3c(c2)OCO3)n1,inactive
7,Cn1nnc(NC(=O)CSc2ncn[nH]2)n1,inactive
8,Cc1cn(C2C=CC(CO)O2)c(=O)[nH]c1=O (stereo not drawn),inactive
9,CCCCn1c(SCc2ncc(-c3ccccc3)o2)nc2cc(S(N)(=O)=O)ccc21,inactive
10,COc1ccc(OCC(=O)OCCN(C)C)cc1,inactive
11,COCCCN1C(=O)c2ccc(C(=O)Nc3ccc(OC)cc3OC)cc2C1=O,inactive
12,O=C(OC1CCOC1=O)c1ccc(-c2nc3ccccc3s2)s1 (stereo not drawn),550 nM (active)
13,COc1ccccc1Nc1ncnc2c1oc1ccccc12,73 nM (active)
14,Cc1ccc(Oc2nc3ccccc3n3c(C)nnc23)cc1,inactive
15,O=C(c1cc(C(F)(F)F)cc(C(F)(F)F)c1)N1CCC2(CCCN(c3ccccn3)C2)CC1,inactive
16,C=CCNC(=O)CCCC(=O)NCC=C,inactive
17,Clc1ccc(Cc2nn3c(-c4ccncc4)nnc3s2)cc1,inactive
18,C=CCn1c(SCC(=O)NC23CC4CC(CC(C4)C2)C3)nc(O)cc1=O,inactive
19,O=C(O)C1CCN(c2ncnc3ccc(-c4ccccc4C(F)(F)F)cc23)CC1,inactive
20,O=C(CCCn1c(SCC(=O)c2ccc(F)cc2)nc2ccccc2c1=O)NCc1ccco1,inactive
21,CCOC(=O)CCCNC(=O)CN1C(=O)NC(CCc2ccccc2)C1=O (stereo not drawn),inactive
22,Cn1cc(-c2nc3cnc(N4CCNCC4)nc3n(CCc3ccccc3)c2=O)c2ccccc21,inactive

row,Compound,max dye-equivalent concentration
1,Cc1nc(NC(CC(C)C)C(=O)O)c2nc(C)oc2n1 (stereo not drawn),inactive
2,COC(=O)c1ccccc1NC(=O)CN(Cc1ccccc1)S(C)(=O)=O,inactive
3,CC(=O)c1sc2nc(SCC(=O)N3CCCCC3)[nH]c(=O)c2c1C,inactive
4,Cc1nc(SCC(=O)Nc2cc(C)on2)c2c3c(sc2n1)CCCC3,inactive
5,O=c1cc(-c2ccccc2)[nH]c2nc(Cl)ccc12,76 nM (active)
6,O=c1[nH]nc(Cc2ccccn2)c2ccccc12,inactive
7,Cc1ccc(-c2nc(COC(=O)c3c(C)noc3C)cs2)cc1,inactive
8,CCCCc1cc(=O)oc2cc(C)cc(OCc3nn[nH]n3)c12,59 nM (active)
9,CCOC(=O)C1CCCN(C(=O)c2cncc(Br)c2)C1 (stereo not drawn),inactive
10,CCOC(=O)N1CCC(NC(=O)CN2C(=O)COc3ccc(C(C)(C)C)cc32)CC1,inactive
11,COc1ccccc1-n1cnc2cc(C(=O)NCC3CCCO3)ccc21 (stereo not drawn),inactive
12,COC(=O)C(C)N(C#N)c1nc(C)nc(C)n1 (stereo not drawn),inactive
13,CCCCSc1nnc(-c2ccc(NC(=O)CC)cc2)n1C,inactive
14,CCCN1C2=C(C(=O)CCC2)C(c2ccc(O)c(Br)c2)C2=C1CCCC2=O,78 nM (active)
15,Cc1ccc2nc(S(=O)(=O)O)[nH]c2c1,inactive
16,C/C(N)=C(\C#N)C(=O)NCCc1ccccn1,46 nM (active)
17,COc1ccc(C[C@H](N)C(=O)N[C@@H]2[C@H](O)[C@H](n3cnc4c(N(C)C)ncnc43)O[C@@H]2CO)cc1,inactive
18,CCCn1c(O)c(CN2CCCC(C)C2)c(C)c(C#N)c1=O (stereo not drawn),13 nM (active)
19,Cc1ccc(C(=O)Nc2nnc(-c3cccs3)s2)cc1C,73 nM (active)
20,c1cncc(CNc2ccnc(-c3ccc4c(c3)OCO4)n2)c1,14 nM (active)
21,N#C/C=C1\Sc2ccccc2C(=O)N1CC(=O)N1CCN(S(=O)(=O)c2ccccc2)CC1,18 nM (active)
22,CCCS(=O)(=O)N1CCC(C(=O)NCCc2ccc(OC)c(OC)c2)CC1,inactive

row,Compound,max dye-equivalent concentration
1,CC1Cc2ccccc2N1C(=O)Cn1cnc2ccccc2c1=O (stereo not drawn),inactive
2,COCCn1c(=O)c(CCc2ccccc2)nc2cnc(N3CCNCC3)nc21,56 nM (active)
3,C=CCn1c(SCC(=O)Nc2nc3ccccc3s2)nnc1-c1ccccc1O,inactive
4,CC(=O)OCc1cc(=O)n(C)c(=O)n1C,inactive
5,CCOc1ccccc1C(=O)NCc1ccco1,inactive
6,CCN(CC)Cc1c(C(=O)OC)nnn1-c1nonc1N,inactive
7,CCNCc1cc2cc(C)ccc2[nH]c1=O,49 nM (active)
8,O=C(Nc1ncc2c(n1)CC(c1ccco1)CC2=O)c1ccc(Cl)cc1 (stereo not drawn),inactive
9,Cn1c(COc2ccc(Cl)cc2)nc2ccccc2c1=O,inactive
10,CC(C)NC(=O)N1CCCC2(CCN(C(=O)c3cccn3C)CC2)C1,inactive
11,O=C(Nc1ccn(Cc2ccc(F)cc2)n1)c1ccncc1,inactive
12,COc1ccc(CCN2C(=O)c3[nH]nc(-c4ccccc4O)c3C2c2ccc(C)cc2)cc1OC (stereo not drawn),110 nM (active)
13,O=C(NCc1ccccn1)c1cc2ccccc2oc1=O,22 nM (active)
14,CC(=O)Nc1cccc(Oc2cc(C#N)c(C#N)cc2N2CCOCC2)c1,inactive
15,CCOc1ccc2[nH]c(=O)c(CN(Cc3nnnn3CCc3ccccc3)CC3CCCO3)cc2c1 (stereo not drawn),76 nM (active)
16,CCOC(=O)N1CCN(C(=O)CSc2nnc(-c3c[nH]c4ccccc34)n2CCOC)CC1,inactive
17,CCCCCn1c(SCCC(C)C)nc2c1c(=O)[nH]c(=O)n2C,inactive
18,COc1ccc(CNC(=O)c2c(C)cc(=O)oc2C)cc1OC,inactive
19,Cc1ccsc1CNn1cnnc1SCc1ccccc1F,inactive
20,FC(F)(F)c1ccccc1-c1nc(-n2ccnc2)c2ccccc2n1,inactive
21,Cc1noc(C)c1-c1cc(NCc2cccnc2)ncn1,inactive
22,CN(CC(=O)NC1CCCCC1)S(=O)(=O)c1ccc(Br)s1,inactive

row,Compound,max dye-equivalent concentration
1,COC(=O)c1[nH]c2ccccc2c1NS(=O)(=O)c1ccc(OC)cc1OC,inactive
2,CC(C)CCNC(=O)C1CCCN(S(=O)(=O)c2ccc(F)cc2)C1 (stereo not drawn),inactive
3,Cn1c(CC(=O)Nc2ccccc2)nnc1SCC(=O)c1ccccc1,inactive
4,O=C(O)C1CCN(S(=O)(=O)N2CCOCC2)CC1,inactive
5,C=CCSc1nc2ccccc2[nH]1,inactive
6,CCOC(=O)CSc1nnc(-c2ccco2)n1C,inactive
7,COc1cccc(Cn2c(=O)cnc3cncnc32)c1,inactive
8,CSc1nnc(-c2ccncc2)n1CCCN1CCCC1=O,inactive
9,CCOC(=O)N1CCC(NC(=O)CCc2cn(C)c3ccccc23)CC1,380 nM (active)
10,COc1ccc(OC)c(NC(=O)CSc2nc3cccnc3n2C)c1,inactive
11,CCC(C)Sc1nc2c(c(=O)[nH]c(=O)n2C)n1CC(O)COc1cccc2ccccc12 (stereo not drawn),inactive
12,CCOc1cc(C2C(C(=O)OC)=CN(C3CCCC3)C=C2C(=O)OC)cc(Br)c1O,200 nM (active)
13,NC(=O)C1CCN(C(=O)c2ccc(C(F)(F)F)cc2)CC1,inactive
14,N#Cc1c(N)n(CCOC(=O)c2ccc(Cl)cc2)c2nc3ccccc3nc12,600 nM (active)
15,CCOc1cc(NC(=O)c2ccco2)c(OCC)cc1NC(=O)COc1ccccc1,85 nM (active)
16,COC(=O)c1ccccc1NC(=O)Cn1nc(C(F)(F)F)c2c1CCC2,inactive
17,COc1ccc(C(=O)N2CCC3(CC2)CCN(c2ccccn2)CC3)cc1,inactive
18,CC(=O)NC1=NC(=O)CS1,inactive
19,COc1ccccc1CN1CC2(CCN(S(=O)(=O)c3ccccc3)CC2)C1,inactive
20,O=C(Nc1cnn(Cc2ccc(Cl)cc2)c1)C1CCCC1,inactive
